According to article PMC5540273 (PLoS ONE, 2017):

Key:
Details in all cases: concentration: 1 μM, replicates: in singlicate; n = 1
[1] = tested on: TTK
[2] = tested on: TXK
[3] = tested on: TYK2(JH1domain-catalytic)
[4] = tested on: TYK2(JH2domain-pseudokinase)
[5] = tested on: TYRO3
[6] = tested on: ULK1
[7] = tested on: ULK2
[8] = tested on: ULK3
[9] = tested on: T1, VEGFR2
T1 construct: gene KDR

[10] = tested on: T2, VPS34
T2 construct: gene PIK3C3

[11] = tested on: VRK2
[12] = tested on: WEE1
[13] = tested on: WEE2
[14] = tested on: WNK1
[15] = tested on: WNK2
[16] = tested on: WNK3
[17] = tested on: WNK4
[18] = tested on: T3, YANK1
T3 construct: gene STK32A

[19] = tested on: T4, YANK2
T4 construct: gene STK32B

[20] = tested on: T5, YANK3
T5 construct: gene STK32C
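Also: KINOMEscan kinase panel screen.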

SMILES | %Inh [1] [%] | %Inh [2] [%] | %Inh [3] [%] | %Inh [4] [%] | %Inh [5] [%] | %Inh [6] [%] | %Inh [7] [%] | %Inh [8] [%] | %Inh [9] [%] | %Inh [10] [%] | %Inh [11] [%] | %Inh [12] [%] | %Inh [13] [%] | %Inh [14] [%] | %Inh [15] [%] | %Inh [16] [%] | %Inh [17] [%] | %Inh [18] [%] | %Inh [19] [%] | %Inh [20] [%]
COc1ccc(C2=C(Nc3cccc(C(=O)O)c3)C(=O)NC2=O)cc1 [SB-390765] | 10 | 21 | 0 | 0 | 22 | 16 | 8 | 28 | 21 | 33 | 0 | 0 | 16 | 49 | 15 | 23 | 24 | 0 | 0 | 0
COc1cccc(-c2cc(-c3c[nH]nc3-c3ccccn3)ccn2)c1 [GW680338] | 23 | 0 | 12 | 9 | 0 | 0 | 0 | 7 | 0 | 0 | 24 | 19 | 4 | 0 | 17 | 26 | 25 | 2 | 0 | 0
COc1cccc(NC(=O)NC2CCN(c3ccnc(Nc4ccc(F)cc4)n3)C2)c1 (stereo not drawn) [GSK1379721] | 9 | 41 | 26 | 52 | 0 | 13 | 0 | 9 | 10 | 7 | 0 | 6 | 0 | 5 | 8 | 33 | 2 | 0 | 0 | 0
CS(=O)(=O)c1ccc(-c2c(-c3ncn[nH]3)sc(N3CCOCC3)c2C#N)cc1 | 21 | 0 | 0 | 0 | 0 | 3 | 36 | 7 | 8 | 86 | 0 | 0 | 10 | 0 | 11 | 0 | 0 | 27 | 0 | 16
Cl.c1ccc(-c2n[nH]cc2-c2ccnc(-c3ccc(CN4CCOCC4)cc3)c2)nc1 [GW776245] | 31 | 7 | 0 | 0 | 0 | 0 | 0 | 20 | 0 | 0 | 0 | 16 | 0 | 0 | 0 | 0 | 0 | 0 | 0 | 0
Cn1ccc2ncnc(Oc3cccc(C(=O)Nc4ccccc4)c3)c21 | 0 | 0 | 0 | 0 | 0 | 0 | 6 | 9 | 59 | 11 | 0 | 5 | 0 | 0 | 0 | 0 | 0 | 11 | 1 | 29
Cc1ccc(NC(=O)Nc2cc(C(C)(C)C)nn2-c2ccccc2)cc1 [GSK1014915] | 4 | 0 | 25 | 4 | 7 | 17 | 0 | 13 | 6 | 0 | 0 | 0 | 7 | 9 | 0 | 13 | 25 | 13 | 5 | 7
Clc1cc(Cl)cc(Nc2ccnc(Nc3cc(Cl)cc(Cl)c3)n2)c1 [GSK175726] | 0 | 0 | 0 | 0 | 0 | 0 | 0 | 0 | 12 | 0 | 6 | 6 | 0 | 0 | 0 | 22 | 32 | 0 | 0 | 14
Cc1c(O)cccc1Nc1ccnc2ccc(C(F)(F)F)cc12.Cl [GW466413] | 0 | 25 | 9 | 14 | 3 | 2 | 0 | 0 | 0 | 0 | 26 | 0 | 0 | 23 | 17 | 21 | 1 | 0 | 10 | 15
